Data reported in PMC11066047.

How the values were obtained:
[1] = biological target: Heat shock protein homolog SSE1 (UniProt P32589); assay: cross-link between two proteins; cross-linking mass spectrometry
[2] = biological target: Heat shock protein homolog SSE2 (UniProt P32590); assay: as above
[3] = biological target: Isocitrate dehydrogenase [NAD] subunit 1, mitochondrial (UniProt P28834); assay: as above
[4] = biological target: Large ribosomal subunit protein eL30 (UniProt P14120); assay: as above
[5] = biological target: Small ribosomal subunit protein eS7A (UniProt P26786); assay: cross-link between two proteins
[6] = biological target: Large ribosomal subunit protein eL31A (UniProt P0C2H8); assay: cross-link between two proteins; cross-linking mass spectrometry
[7] = biological target: Large ribosomal subunit protein eL32 (UniProt P38061); assay: as above
[8] = biological target: Ribosome biogenesis protein ALB1 (UniProt P47019); assay: as above
[9] = biological target: Zuotin (UniProt P32527); assay: as above
[10] = biological target: Large ribosomal subunit protein eL38 (UniProt P49167); assay: as above
[11] = biological target: Large ribosomal subunit protein eL6A (UniProt Q02326); assay: as above
[12] = biological target: Large ribosomal subunit protein eL8B (UniProt P29453); assay: as above
[13] = biological target: Pescadillo homolog (UniProt P53261); assay: as above
[14] = biological target: Proteasome-interacting protein CIC1 (UniProt P38779); assay: as above
[15] = biological target: Large ribosomal subunit protein uL13B (UniProt P26785); assay: as above
[16] = biological target: Large ribosomal subunit protein uL4A (UniProt P10664); assay: as above
[17] = biological target: Large ribosomal subunit protein uL4B (UniProt P49626); assay: as above
[18] = biological target: Mitochondrial import inner membrane translocase subunit TIM14 (UniProt Q07914); assay: as above
[19] = biological target: NET1-associated nuclear protein 1 (UniProt Q02931); assay: cross-link between two proteins
[20] = biological target: Nucleolar complex protein 14 (UniProt Q99207); assay: cross-link between two proteins
[21] = biological target: Ribosomal RNA-processing protein 12 (UniProt Q12754); assay: cross-link between two proteins
[22] = biological target: Nucleolar protein 56 (UniProt Q12460); assay: cross-link between two proteins
[23] = biological target: Nucleolar protein 58 (UniProt Q12499); assay: cross-link between two proteins; cross-linking mass spectrometry
[24] = biological target: Prohibitin-2 (UniProt P50085); assay: as above
[25] = biological target: Proteasome subunit alpha type-2 (UniProt P23639); assay: as above
[26] = biological target: Proteasome subunit beta type-3 (UniProt P25451); assay: as above
[27] = biological target: Proteasome subunit alpha type-3 (UniProt P23638); assay: as above
[28] = biological target: Proteasome subunit alpha type-6 (UniProt P40302); assay: as above
[29] = biological target: Protein transport protein SBH2 (UniProt P52871); assay: as above
[30] = biological target: Ribosome biogenesis protein BMS1 (UniProt Q08965); assay: cross-link between two proteins
[31] = biological target: Ribosome biogenesis protein MAK21 (UniProt Q12176); assay: cross-link between two proteins; cross-linking mass spectrometry
[32] = biological target: Ribosome biogenesis protein YTM1 (UniProt Q12024); assay: as above
[33] = biological target: RuvB-like protein 2 (UniProt Q12464); assay: as above
[34] = biological target: Small ribosomal subunit protein RACK1 (UniProt P38011); assay: as above
[35] = biological target: Small ribosomal subunit protein uS10 (UniProt P38701); assay: as above
[36] = biological target: Small ribosomal subunit protein uS5 (UniProt P25443); assay: as above
[37] = biological target: Small ribosomal subunit protein eS12 (UniProt P48589); assay: as above
[38] = biological target: Small ribosomal subunit protein eS25A (UniProt Q3E792); assay: as above
[39] = biological target: Small ribosomal subunit protein eS28A (UniProt Q3E7X9); assay: cross-link between two proteins
[40] = biological target: Small ribosomal subunit protein uS11B (UniProt P39516); assay: cross-link between two proteins; cross-linking mass spectrometry
[41] = biological target: Small ribosomal subunit protein uS7 (UniProt P26783); assay: as above
[42] = biological target: Succinate--CoA ligase [ADP-forming] subunit alpha, mitochondrial (UniProt P53598); assay: as above
[43] = biological target: U3 small nucleolar RNA-associated protein 12 (UniProt Q12220); assay: as above
[44] = biological target: U3 small nucleolar RNA-associated protein 15 (UniProt Q04305); assay: as above
[45] = biological target: U3 small nucleolar RNA-associated protein 16 (UniProt Q08492); assay: cross-link between two proteins
[46] = biological target: U3 small nucleolar RNA-associated protein 21 (UniProt Q06078); assay: cross-link between two proteins
[47] = biological target: U3 small nucleolar RNA-associated protein 22 (UniProt P53254); assay: cross-link between two proteins
[48] = biological target: U3 small nucleolar RNA-associated protein MPP10 (UniProt P47083); assay: cross-link between two proteins
[49] = biological target: Ubiquitin-like protein MDY2 (UniProt Q12285); assay: cross-link between two proteins; cross-linking mass spectrometry
[50] = biological target: rRNA-processing protein FCF2 (UniProt Q12035); assay: cross-link between two proteins

U3 small nucleolar RNA-associated protein 15, sequence (Q04305 whole entry): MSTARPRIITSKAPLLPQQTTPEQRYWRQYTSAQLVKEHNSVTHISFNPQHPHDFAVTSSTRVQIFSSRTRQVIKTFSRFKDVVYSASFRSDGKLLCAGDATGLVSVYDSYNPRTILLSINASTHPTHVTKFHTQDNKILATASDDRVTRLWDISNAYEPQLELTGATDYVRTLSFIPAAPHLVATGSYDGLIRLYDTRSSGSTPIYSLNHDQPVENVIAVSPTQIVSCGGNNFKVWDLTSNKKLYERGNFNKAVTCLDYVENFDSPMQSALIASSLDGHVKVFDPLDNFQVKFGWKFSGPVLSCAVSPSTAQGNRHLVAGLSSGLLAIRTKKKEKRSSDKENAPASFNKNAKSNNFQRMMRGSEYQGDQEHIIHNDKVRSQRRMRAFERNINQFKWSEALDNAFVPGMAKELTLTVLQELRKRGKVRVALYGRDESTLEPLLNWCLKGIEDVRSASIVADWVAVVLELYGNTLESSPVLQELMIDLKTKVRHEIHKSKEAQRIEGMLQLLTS
Small ribosomal subunit protein uS5, sequence (P25443 whole entry): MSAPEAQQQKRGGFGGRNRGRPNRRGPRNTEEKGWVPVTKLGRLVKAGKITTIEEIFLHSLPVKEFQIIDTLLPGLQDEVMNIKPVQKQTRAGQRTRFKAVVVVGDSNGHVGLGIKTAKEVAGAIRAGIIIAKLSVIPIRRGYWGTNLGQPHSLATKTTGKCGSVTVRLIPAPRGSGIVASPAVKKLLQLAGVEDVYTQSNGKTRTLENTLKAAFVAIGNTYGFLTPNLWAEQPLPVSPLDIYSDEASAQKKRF
Proteasome subunit beta type-3, sequence (P25451 whole entry): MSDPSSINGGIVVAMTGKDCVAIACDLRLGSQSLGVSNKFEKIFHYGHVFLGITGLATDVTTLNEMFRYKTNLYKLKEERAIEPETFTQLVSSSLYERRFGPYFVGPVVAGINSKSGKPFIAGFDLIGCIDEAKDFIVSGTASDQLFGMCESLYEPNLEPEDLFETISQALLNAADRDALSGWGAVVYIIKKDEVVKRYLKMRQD
Heat shock protein SSA1, P10591, sequence (P10591 whole entry): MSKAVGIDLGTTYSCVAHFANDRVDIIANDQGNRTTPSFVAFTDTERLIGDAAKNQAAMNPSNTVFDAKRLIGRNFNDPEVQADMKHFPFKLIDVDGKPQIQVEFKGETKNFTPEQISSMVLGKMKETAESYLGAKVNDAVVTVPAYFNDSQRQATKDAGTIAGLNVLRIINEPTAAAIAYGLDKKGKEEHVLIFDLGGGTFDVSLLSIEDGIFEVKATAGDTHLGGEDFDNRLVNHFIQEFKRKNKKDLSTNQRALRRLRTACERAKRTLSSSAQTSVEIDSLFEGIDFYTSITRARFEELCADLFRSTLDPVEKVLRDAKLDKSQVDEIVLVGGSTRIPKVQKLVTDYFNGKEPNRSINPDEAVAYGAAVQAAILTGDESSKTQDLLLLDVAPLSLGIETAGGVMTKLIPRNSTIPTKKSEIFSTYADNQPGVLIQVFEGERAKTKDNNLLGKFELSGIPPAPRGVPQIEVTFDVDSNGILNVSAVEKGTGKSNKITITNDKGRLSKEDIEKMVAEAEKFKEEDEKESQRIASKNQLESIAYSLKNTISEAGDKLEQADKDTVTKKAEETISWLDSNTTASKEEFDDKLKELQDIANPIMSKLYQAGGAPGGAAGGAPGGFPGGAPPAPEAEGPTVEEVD
Ribosome biogenesis protein MAK21, sequence (Q12176 whole entry): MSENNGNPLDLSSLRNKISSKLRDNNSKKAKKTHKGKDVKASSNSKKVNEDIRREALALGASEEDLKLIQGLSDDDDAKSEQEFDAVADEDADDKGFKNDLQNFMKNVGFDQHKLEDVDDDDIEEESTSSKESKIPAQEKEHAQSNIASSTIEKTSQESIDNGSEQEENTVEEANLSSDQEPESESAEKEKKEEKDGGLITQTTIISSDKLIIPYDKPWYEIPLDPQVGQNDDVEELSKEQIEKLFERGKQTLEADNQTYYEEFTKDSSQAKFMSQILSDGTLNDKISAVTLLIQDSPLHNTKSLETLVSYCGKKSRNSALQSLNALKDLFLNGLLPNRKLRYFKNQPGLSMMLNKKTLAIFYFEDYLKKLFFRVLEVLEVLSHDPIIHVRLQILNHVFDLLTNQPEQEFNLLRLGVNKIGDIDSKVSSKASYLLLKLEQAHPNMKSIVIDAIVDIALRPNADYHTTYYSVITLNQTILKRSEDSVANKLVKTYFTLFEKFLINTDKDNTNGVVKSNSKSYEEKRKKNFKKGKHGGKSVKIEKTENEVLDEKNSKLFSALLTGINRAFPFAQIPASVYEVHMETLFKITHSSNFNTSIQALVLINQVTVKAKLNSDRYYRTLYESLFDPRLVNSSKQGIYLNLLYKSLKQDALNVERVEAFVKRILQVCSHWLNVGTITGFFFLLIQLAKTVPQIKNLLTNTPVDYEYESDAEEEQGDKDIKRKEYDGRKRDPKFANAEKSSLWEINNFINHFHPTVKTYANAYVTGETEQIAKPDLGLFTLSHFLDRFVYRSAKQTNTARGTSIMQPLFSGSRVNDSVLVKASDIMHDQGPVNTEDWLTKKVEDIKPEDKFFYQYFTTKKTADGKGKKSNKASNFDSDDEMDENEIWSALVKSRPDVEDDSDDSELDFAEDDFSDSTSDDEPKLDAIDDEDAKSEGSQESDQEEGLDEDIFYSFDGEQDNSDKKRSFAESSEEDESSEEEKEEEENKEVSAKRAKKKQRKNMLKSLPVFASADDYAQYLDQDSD
Large ribosomal subunit protein eL8B, sequence (P29453 whole entry): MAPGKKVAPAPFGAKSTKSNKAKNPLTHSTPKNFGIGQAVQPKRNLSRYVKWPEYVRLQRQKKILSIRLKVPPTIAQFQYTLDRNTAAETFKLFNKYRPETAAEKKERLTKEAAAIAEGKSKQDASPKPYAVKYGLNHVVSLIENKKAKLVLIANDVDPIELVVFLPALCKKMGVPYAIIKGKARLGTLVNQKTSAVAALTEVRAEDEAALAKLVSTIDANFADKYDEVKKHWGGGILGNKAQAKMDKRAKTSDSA
Small ribosomal subunit protein eS28A, sequence (Q3E7X9 whole entry): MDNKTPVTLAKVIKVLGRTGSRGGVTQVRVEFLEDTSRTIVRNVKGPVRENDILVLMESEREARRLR
Proteasome-interacting protein CIC1, sequence (P38779 whole entry): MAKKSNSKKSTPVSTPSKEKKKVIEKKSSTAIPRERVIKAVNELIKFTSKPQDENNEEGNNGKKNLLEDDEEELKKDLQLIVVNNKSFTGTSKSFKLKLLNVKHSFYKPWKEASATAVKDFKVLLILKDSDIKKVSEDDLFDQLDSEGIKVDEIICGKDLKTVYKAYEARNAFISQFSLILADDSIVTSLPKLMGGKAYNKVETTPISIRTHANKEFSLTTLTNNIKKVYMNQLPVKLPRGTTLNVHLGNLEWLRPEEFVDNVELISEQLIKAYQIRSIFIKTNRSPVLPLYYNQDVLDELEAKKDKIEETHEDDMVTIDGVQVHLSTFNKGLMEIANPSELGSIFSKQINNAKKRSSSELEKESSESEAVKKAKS
Proteasome subunit alpha type-2, sequence (P23639 whole entry): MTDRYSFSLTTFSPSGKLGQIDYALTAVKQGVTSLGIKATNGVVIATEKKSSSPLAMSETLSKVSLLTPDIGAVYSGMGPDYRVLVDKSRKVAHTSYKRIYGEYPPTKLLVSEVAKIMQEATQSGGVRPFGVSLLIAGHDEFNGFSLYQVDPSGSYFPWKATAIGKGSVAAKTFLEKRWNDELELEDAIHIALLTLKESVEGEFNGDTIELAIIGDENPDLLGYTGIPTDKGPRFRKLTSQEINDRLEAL
Ribosome biogenesis protein YTM1, sequence (Q12024 whole entry): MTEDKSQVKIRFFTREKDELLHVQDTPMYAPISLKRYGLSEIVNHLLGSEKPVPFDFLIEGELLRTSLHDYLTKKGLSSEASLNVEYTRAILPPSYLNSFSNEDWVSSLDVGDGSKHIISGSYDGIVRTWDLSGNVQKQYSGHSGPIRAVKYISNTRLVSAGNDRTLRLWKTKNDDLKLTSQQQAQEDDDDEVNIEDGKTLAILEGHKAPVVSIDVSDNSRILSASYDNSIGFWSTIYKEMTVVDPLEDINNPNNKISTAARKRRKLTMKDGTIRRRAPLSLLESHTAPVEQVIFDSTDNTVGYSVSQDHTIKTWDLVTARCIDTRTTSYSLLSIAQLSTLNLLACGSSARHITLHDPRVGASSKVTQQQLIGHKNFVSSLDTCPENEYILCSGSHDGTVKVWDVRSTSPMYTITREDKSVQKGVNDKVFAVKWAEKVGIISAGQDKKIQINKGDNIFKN
NET1-associated nuclear protein 1, sequence (Q02931 whole entry): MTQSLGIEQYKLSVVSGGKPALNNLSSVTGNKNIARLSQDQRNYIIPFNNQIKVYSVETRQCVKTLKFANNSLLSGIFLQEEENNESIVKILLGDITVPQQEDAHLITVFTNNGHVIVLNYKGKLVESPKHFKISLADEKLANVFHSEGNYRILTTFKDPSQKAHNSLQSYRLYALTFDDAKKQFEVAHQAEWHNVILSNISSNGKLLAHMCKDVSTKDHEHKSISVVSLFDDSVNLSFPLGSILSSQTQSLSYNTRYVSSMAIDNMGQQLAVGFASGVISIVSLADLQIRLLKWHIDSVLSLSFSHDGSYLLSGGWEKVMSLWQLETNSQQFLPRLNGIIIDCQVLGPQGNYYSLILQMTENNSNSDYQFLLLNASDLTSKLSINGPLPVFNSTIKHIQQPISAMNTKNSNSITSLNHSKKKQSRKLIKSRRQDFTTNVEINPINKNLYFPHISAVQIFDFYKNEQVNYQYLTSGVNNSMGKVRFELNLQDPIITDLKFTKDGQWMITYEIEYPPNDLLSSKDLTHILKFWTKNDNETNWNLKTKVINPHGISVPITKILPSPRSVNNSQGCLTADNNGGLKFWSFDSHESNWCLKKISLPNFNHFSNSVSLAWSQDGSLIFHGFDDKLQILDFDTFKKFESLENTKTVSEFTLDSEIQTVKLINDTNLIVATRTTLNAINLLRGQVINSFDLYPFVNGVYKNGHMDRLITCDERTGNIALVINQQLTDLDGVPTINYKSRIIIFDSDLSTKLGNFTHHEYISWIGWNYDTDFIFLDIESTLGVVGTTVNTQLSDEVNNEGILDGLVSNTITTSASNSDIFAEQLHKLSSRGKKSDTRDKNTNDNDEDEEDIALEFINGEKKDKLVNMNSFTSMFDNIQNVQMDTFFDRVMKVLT

Which “listed as a hit” value [1] does the source give for Heat shock protein SSA1, P10591 here?
Its value is “yes”.

What about the “listed as a hit” value [2] of the same substance?
The value was “yes”.

With “Isocitrate dehydrogenase [NAD] subunit 2, mitochondrial, P28241” as the substance, how does the “listed as a hit” value [3] read?
Its value is “yes”.

Which “listed as a hit” value [4] does the source give for “Small ribosomal subunit protein uS15, P05756” here?
Its value is “yes”.

What about the “listed as a hit” value [5] of the same substance?
The value was “yes”.

For “Large ribosomal subunit protein uL22A, P05740”, which “listed as a hit” value [6] is on record?
The value was “yes”.

What about the “listed as a hit” value [7] of the same substance?
The value was “yes”.

And the “listed as a hit” value [8]?
Its value is “yes”.

What about the “listed as a hit” value [9] of the same substance?
Its value is “yes”.

For “Large ribosomal subunit protein eL22A, P05749”, which “listed as a hit” value [10] is on record?
The value was “yes”.

With “Large ribosomal subunit protein eL32, P38061” as the substance, how does the “listed as a hit” value [11] read?
The value was “yes”.

How did the “listed as a hit” value [12] turn out when “Large ribosomal subunit protein eL27A, P0C2H6” was run?
Its value is “yes”.

What does the source list for “Large ribosomal subunit protein eL8A, P17076”?
listed as a hit [12]: yes; listed as a hit [13]: yes; listed as a hit [14]: yes

For “Large ribosomal subunit protein uL3, P14126”, which “listed as a hit” value [15] is on record?
Its value is “yes”.

Which “listed as a hit” value [16] does the source give for “Large ribosomal subunit protein uL30A, P05737” here?
The value was “yes”.

What about the “listed as a hit” value [17] of the same substance?
The value was “yes”.

“Mitochondrial import inner membrane translocase subunit TIM16, P42949” was tested. Which “listed as a hit” value [18] did it give?
The value was “yes”.

Which “listed as a hit” value [19] does the source give for “U3 small nucleolar RNA-associated protein 8, P53276” here?
Its value is “yes”.

How did the “listed as a hit” value [19] turn out when “U3 small nucleolar RNA-associated protein 10, P42945” was run?
Its value is “yes”.

Essential nuclear protein 1, P38333 was tested. Which “listed as a hit” value [20] did it give?
The value was “yes”.

What about the “listed as a hit” value [21] of the same substance?
Its value is “yes”.

Which “listed as a hit” value [22] does the source give for “rRNA 2'-O-methyltransferase fibrillarin, P15646” here?
The value was “yes”.

And the “listed as a hit” value [23]?
Its value is “yes”.

For “Large ribosomal subunit protein eL8B, P29453”, which “listed as a hit” value [13] is on record?
Its value is “yes”.

What about the “listed as a hit” value [14] of the same substance?
The value was “yes”.

For Prohibitin-1, P40961, which “listed as a hit” value [24] is on record?
Its value is “yes”.

Which results are given for Proteasome subunit alpha type-3, P23638?
listed as a hit [25]: yes; listed as a hit [26]: yes

For Proteasome subunit alpha type-1, P21243, which “listed as a hit” value [25] is on record?
Its value is “yes”.

Which “listed as a hit” value [27] does the source give for Proteasome subunit beta type-4, P22141 here?
Its value is “yes”.

And the “listed as a hit” value [26]?
Its value is “yes”.

“Probable proteasome subunit alpha type-7, P21242” was tested. Which “listed as a hit” value [28] did it give?
The value was “yes”.

With Sec sixty-one protein homolog, P38353 as the substance, how does the “listed as a hit” value [29] read?
Its value is “yes”.

For rRNA processing protein RCL1, Q08096, which “listed as a hit” value [30] is on record?
Its value is “yes”.

For rRNA biogenesis protein RRP5, Q05022, which “listed as a hit” value [31] is on record?
The value was “yes”.

Which “listed as a hit” value [31] does the source give for Nucleolar complex protein 2, P39744 here?
Its value is “yes”.

“Ribosome biogenesis protein ERB1, Q04660” was tested. Which “listed as a hit” value [32] did it give?
The value was “yes”.

Which “listed as a hit” value [32] does the source give for Pescadillo homolog, P53261 here?
Its value is “yes”.

With RuvB-like protein 1, Q03940 as the substance, how does the “listed as a hit” value [33] read?
The value was “yes”.

With “Small ribosomal subunit protein uS3, P05750” as the substance, how does the “listed as a hit” value [34] read?
The value was “yes”.

What about the “listed as a hit” value [35] of the same substance?
The value was “yes”.

What about the “listed as a hit” value [36] of the same substance?
Its value is “yes”.

“Ubiquitin-ribosomal protein eS31 fusion protein, P05759” was tested. Which “listed as a hit” value [37] did it give?
Its value is “yes”.

Which results are given for “Small ribosomal subunit protein uS7, P26783”?
listed as a hit [38]: yes; listed as a hit [39]: yes

With “Small ribosomal subunit protein eS26A, P39938” as the substance, how does the “listed as a hit” value [39] read?
The value was “yes”.

For “Small ribosomal subunit protein eS1B, P23248”, which “listed as a hit” value [40] is on record?
Its value is “yes”.

With “Small ribosomal subunit protein eS21A, P0C0V8” as the substance, how does the “listed as a hit” value [36] read?
The value was “yes”.

Which “listed as a hit” value [41] does the source give for “Small ribosomal subunit protein eS28B, P0C0X0” here?
The value was “yes”.

For “Succinate--CoA ligase [ADP-forming] subunit beta, mitochondrial, P53312”, which “listed as a hit” value [42] is on record?
Its value is “yes”.

How did the “listed as a hit” value [43] turn out when “U3 small nucleolar RNA-associated protein 13, Q05946” was run?
The value was “yes”.

With “U3 small nucleolar RNA-associated protein 21, Q06078” as the substance, how does the “listed as a hit” value [43] read?
The value was “yes”.

“NET1-associated nuclear protein 1, Q02931” was tested. Which “listed as a hit” value [44] did it give?
Its value is “yes”.

Which “listed as a hit” value [44] does the source give for “U3 small nucleolar RNA-associated protein 5, Q04177” here?
Its value is “yes”.

Nucleolar complex protein 4, Q06512 was tested. Which “listed as a hit” value [45] did it give?
Its value is “yes”.

Which “listed as a hit” value [46] does the source give for Periodic tryptophan protein 2, P25635 here?
The value was “yes”.

“Ribosomal RNA-processing protein 7, P25368” was tested. Which “listed as a hit” value [47] did it give?
Its value is “yes”.

For “U3 small nucleolar ribonucleoprotein protein IMP3, P32899”, which “listed as a hit” value [48] is on record?
The value was “yes”.

How did the “listed as a hit” value [49] turn out when Golgi to ER traffic protein 4, Q12125 was run?
Its value is “yes”.

For “U3 small nucleolar RNA-associated protein 6, Q02354”, which “listed as a hit” value [50] is on record?
The value was “yes”.
